Measured values as given in PubChem BioAssay AID1159580 (chemical genetic matrix, 2015).
In all, about 5,500 compounds went through this assay and about 2,000 (36%) were called active. Another 18% or so got no clear call; they are omitted. Cut-off read from the data, not from the text of the source: active = normalized growth mostly below about 0.91 (no sharp cut-off); inconclusive = no clear call, values can overlap the other calls; inactive = mostly above about 0.92. The list shows a part of the results.

Experiment: chemical genetic growth profiling, strain panel (AID 1159580);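 note: tested at 20 µM; growth read once vehicle control cultures reached saturation at 30 °C; 1 = growth at the plate median or of vehicle wells; lower values mean less growth of the strain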
Details: S. cerevisiae deletion strains, growth OD

Measured: normalized growth

CCNc1nc(Cl)nc(NCC)n1
inactive: locus YAL013W, strain DEP1, active compounds read low 1 | locus YAL021C, strain ccr4, active compounds read low 0.983 | locus YAL026C, strain drs2, active compounds read low 1 | locus YAL030W, strain snc1, active compounds read low 0.992 | locus YBL061C, strain skt5, active compounds read low 0.991 | locus YBR009C, strain hhf1, active compounds read low 0.995 | locus YBR021W, strain FUR4, active compounds read low 1.03 | locus YBR023C, strain chs3, active compounds read low 0.995 | locus YBR171W, strain sec66, active compounds read low 0.99 | locus YBR229C, strain ROT2, active compounds read low 0.993 | locus YBR231C, strain swc5, active compounds read low 0.993 | locus YBR279W, strain paf1, active compounds read low 1 | locus YCL011C, strain gbp2, active compounds read low 1 | locus YCL016C, strain dcc1, active compounds read low 1.01 | locus YCL029C, strain bik1, active compounds read low 0.999 | locus YCL061C, strain MRC1, active compounds read low 0.989 | locus YCL069W, strain vba3, active compounds read low 0.968 | locus YCR088W, strain abp1, active compounds read low 0.995 | locus YDL005C, strain med2, active compounds read low 0.988 | locus YDL035C, strain GPR1, active compounds read low 1 | locus YDL040C, strain nat1, active compounds read low 0.999 | locus YDL074C, strain BRE1, active compounds read low 0.975 | locus YDL101C, strain DUN1, active compounds read low 1.01 | locus YDL134C, strain PPH21, active compounds read low 1.01 | locus YDL185W, strain tfp1, active compounds read low 0.991 | locus YDL192W, strain arf1, active compounds read low 1 | locus YDR001C, strain nth1, active compounds read low 0.998 | locus YDR069C, strain doa4, active compounds read low 0.979 | locus YDR101C, strain arx1, active compounds read low 0.994 | locus YDR137W, strain rgp1, active compounds read low 1.01 | locus YDR150W, strain NUM1, active compounds read low 0.971 | locus YDR159W, strain sac3, active compounds read low 0.979 | locus YDR162C, strain NBP2, active compounds read low 0.97 | locus YDR195W, strain ref2 0.942 | locus YDR297W, strain sur2, active compounds read low 0.982 | locus YDR318W, strain mcm21, active compounds read low 1 | locus YDR334W, strain swr1, active compounds read low 0.996 | locus YDR335W, strain msn5, active compounds read low 0.989 | locus YDR388W, active compounds read low 1 | locus YDR392W, strain spt3, active compounds read low 1.01 | locus YDR502C, strain sam2, active compounds read low 1.01 | locus YEL003W, strain gim4, active compounds read low 1.01 | locus YEL037C, strain rad23, active compounds read low 1 | locus YEL061C, strain CIN8 (second series), active compounds read low 0.997 | locus YEL061C, strain CIN8, active compounds read low 0.997 | locus YER015W, strain faa2, active compounds read low 1 | locus YER016W, strain bim1, active compounds read low 1.01 | locus YER110C, active compounds read low 0.996 | locus YER111C, strain swi4, active compounds read low 0.996 | locus YER155C, strain BEM2 (second series), active compounds read low 0.973 | locus YER155C, strain BEM2, active compounds read low 1 | locus YER167W, strain BCK2, active compounds read low 1 | locus YFR010W, strain ubp6, active compounds read low 1 | locus YGL078C, strain dbp3, active compounds read low 1 | locus YGL086W, strain mad1, active compounds read low 1 | locus YGL167C, strain pmr1, active compounds read low 1 | locus YGL173C, strain kem1, active compounds read low 0.99 | locus YGL227W, strain vid30, active compounds read low 0.978 | locus YGL240W, strain doc1, active compounds read low 0.986 | locus YGL248W, strain PDE1, active compounds read low 1.03 | locus YGL253W, strain hxk2, active compounds read low 0.993 | locus YGR078C, strain PAC10, active compounds read low 0.989 | locus YGR135W, strain pre9, active compounds read low 1 | locus YGR229C, strain SMI1, active compounds read low 1 | locus YGR252W, strain gcn5, active compounds read low 1.02 | locus YHR013C, strain ard1, active compounds read low 0.998 | locus YHR027C, strain rpn1, active compounds read low 1 | locus YHR030C, strain SLT2, active compounds read low 0.98 | locus YHR079C, strain IRE1 (second series), active compounds read low 1.01 | locus YHR094C, strain hxt1, active compounds read low 1 | locus YHR129C, strain ARP1, active compounds read low 0.96 | locus YHR142W, strain chs7, active compounds read low 1.02 | locus YHR200W, strain rpn10, active compounds read low 1.01 | locus YIL066C, strain RNR3, active compounds read low 1.01 | locus YIL073C, strain SPO22, active compounds read low 1.09 | locus YIL125W, strain kgd1, active compounds read low 1 | locus YIR030C, strain dcg1, active compounds read low 1.01 | locus YJL092W, strain hpr5, active compounds read low 1 | locus YJL095W, strain BCK1 (second series), active compounds read low 0.994 | locus YJL095W, strain BCK1, active compounds read low 0.994 | locus YJL115W, strain asf1, active compounds read low 1 | locus YJL129C, strain trk1, active compounds read low 0.986 | locus YJL134W, strain LCB3, active compounds read low 0.993 | locus YJL154C, strain vps35, active compounds read low 0.992 | locus YJL164C, strain tpk1, active compounds read low 0.999 | locus YJL166W, strain qcr8, active compounds read low 0.987 | locus YJL168C, strain set2, active compounds read low 1.01 | locus YJL187C, strain SWE1 (second series), active compounds read low 1
